Experimental data from PubChem BioAssay (NCI).
The panel holds about 83,000 compounds, 20% with a hit somewhere; the sample as a whole holds those more often.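 Single-dose data. Exposure time 48 hours. Values below 10 considered active.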 A number with no mark means an inactive call. Calls of active or inactive are those of the source.

The molecules below were run on OVCAR-5 ovarian (assay: NCI-60 one-dose screen, 48 h (100 = growth as untreated, 0 = no growth, -100 = all killed)). Details: 10 µM unless noted.
Procedure: Growth inhibition of the OVCAR-5 human tumor cell line is measured as a screen for anti-cancer activity. Cells are grown in 96 well plates and exposed to the test compound for 48 hours. Compounds are tested at a single concentration, which is 10^-5 M for most compounds. The reported endpoint is percent growth (GI% or GIPRCNT), where numbers from 0 - 100% represent growth inhibition, and numbers from -100% - 0 represent cell death. For example, a value of 40 represents 60% growth inhibition. A value of 0 means no net growth occurred over the course of the experiment. A value of -40 indicates 40% of cells at the beginning of the experiment died by the end of the experiment. A value of -100 means all cells are dead at the end of the experiment.
NCI-60 Human Tumor Cell Lines Screen was performed using the standard one-dose NCI protocol, which is described in more detail at https://dtp.cancer.gov/discovery_development/nci-60/default.htm.
Compounds with GIPRCNT values below 10 were considered active. Activity score was based on GIPRCNT using the following formula: […]
Score is 0 for GIPRCNT values of 100 or above, 50 for GIPRCNT values of 0, and 100 for GIPRCNT values of -100.

Row | SMILES | growth
1 | O=C(CCN1C(=O)/C(=C/c2ccccc2F)SC1=S)N1CCOCC1 | 94.2%
2 | COc1cc(/C=C/C(=O)c2ccc(F)cc2)ccc1Oc1nc(NCCO)nc(N2CCOCC2)n1 | 98.8%
3 | COc1cc(N=Cc2sc(Nc3nccs3)nc2O)cc(OC)c1OC | 103%
4 | CCOC(=O)c1c(Nc2ccccc2)nn2c(N)c(C#N)c(-c3ccccc3)nc12 | 109%
5 | CCCC(=O)NC(c1ccc2c(c1)OC(F)(F)O2)c1cc(C)c2cccnc2c1O (stereo not given) | 42%
6 | N#Cc1ccc(C(=O)CSc2nc(Nc3ccc(S(N)(=O)=O)cc3)c3ccccc3n2)cc1 | 110%
7 | O=C(N/N=C/c1ccc(Cl)s1)c1[nH]c2ccc(Br)cc2c1-c1ccccc1 | 52.9%
8 | NS(=O)(=O)c1cccc(Nc2nc(SCC(=O)c3ccc(Br)cc3)nc3ccccc23)c1 | 115%
9 | NS(=O)(=O)c1ccc(Nc2nc(SCC(=O)c3ccc(Cl)cc3)nc3ccccc23)cc1 | 100%
10 | Clc1ccc2oc3c(OCCCn4ccnc4)c4ccccc4nc3c2c1 | 73.5%
11 | CN1CCN(Cc2ccc(NC(=O)c3cncc(C#Cc4cnc5ccc(N6CCSCC6)nn45)c3)cc2C(F)(F)F)CC1 | -22.4% (active)
12 | COc1ccc(C(=O)/C=C/c2ccc(Oc3nc(NCCO)nc(N4CCOCC4)n3)c(OC)c2)cc1 | 99.9%
13 | O=C(CSc1nc2sc3c(c2c(=O)n1-c1ccc(Cl)cc1)CCCC3)N/N=C/c1ccc(F)cc1 | 106%
14 | COc1cc(/C=C/C(=O)c2cc(OC)c(OC)c(OC)c2)ccc1OCc1ccccc1 | 47%
15 | COc1ccc(CNS(=O)(=O)/N=C2\NC(=O)NC2=C(Cl)Cl)cc1 | 37.2%
16 | N#Cc1c(-c2ccc(Cl)cc2)nc(SCc2ccc([N+](=O)[O-])cc2)nc1N1CCNCC1 | 3.39% (active)
17 | COc1ccc(/C=N/NC(=O)c2[nH]c3ccc(Br)cc3c2-c2ccccc2)s1 | 51.2%
18 | CC(C)Sc1nc(Nc2ccc(S(N)(=O)=O)cc2)c(C#N)c(-c2ccc(F)cc2)n1 | 67.3%
19 | O=C(N/N=C/c1ccc[nH]1)c1[nH]c2ccc(Br)cc2c1-c1ccccc1 | 43.7%
20 | N/C(=N\c1nc2c(Cl)cc(Cl)cc2s1)C(Cl)(Cl)Cl | 69.5%

Row | SMILES | growth
21 | COc1ccc(COc2ccc(/C=C3/C(=O)Nc4cc(Cl)ccc43)cc2)cc1 | 96.2%
22 | Clc1ccc2c(NCCCn3ccnc3)c3oc4ccccc4c3nc2c1 | 38.2%
23 | O=C(c1ccc(O)cc1)C1[C@H](c2ccc(Cl)cc2)[C@@H](c2ccccc2)NC12C(=O)Nc1ccc(Cl)cc12 (stereo not given in full) | 68.8%
24 | O=C(CSc1nc2sc3c(c2c(=O)n1-c1ccc(Cl)cc1)CCCC3)NNC(=O)Nc1cccc(C(F)(F)F)c1 | 52.6%
25 | CN(C)CCCOc1c2ccc(Cl)cc2nc2c1oc1ccc(Cl)cc12 | 21.3%
26 | N[C@@H](Cc1cn(-c2c3ccccc3nc3ccccc23)nn1)C(=O)O | 99.2%
27 | Clc1ccc2c(OCCCN3CCOCC3)c3oc4ccccc4c3nc2c1 | 35.1%
28 | OC1CCN(CCCOc2c3ccc(Cl)cc3nc3c2oc2ccc(Cl)cc23)CC1 | -28.1% (active)
29 | COc1ccc2[nH]cc(-c3cc(N)n4nc(-c5c[nH]c6ccc(OC)cc56)cc4n3)c2c1 | 8.81% (active)
30 | N#Cc1c(-c2ccc(Cl)cc2)nc2c(-c3ccccc3)c(Nc3ccccc3)nn2c1N | 67.4%
31 | C#Cc1nc(C2=C(C)C(OC(=O)CCC(=O)O)CC2)cs1 (stereo not given) | 125%
32 | Cn1ccnc1C(=O)/C=C/c1ccc(NC(=O)Nc2ccc(Cl)cc2)cc1 | 110%
33 | COc1cc2nc(-c3ccc(Cl)cc3)cc(OCCCNCC3CCCO3)c2cc1OC (stereo not given) | 50.1%
34 | CC(C)(C)Nc1nc2c(OCCc3ccccc3)cccn2c1-c1ccccc1Cl | 10.9%
35 | Clc1ccc(Cc2nnc3sc(-c4cccnc4)nn23)cc1 | 94.7%
36 | COc1ccc(/C=N/NC(=O)c2[nH]c3ccc(Br)cc3c2-c2ccccc2)o1 | 39.9%
37 | CC(C)(C)Nc1nc2c(OCCc3ccccc3)cccn2c1-c1ccc(O)cc1 | 70.2%
38 | Cc1ccc2ccc3ccc(C)nc3c2n1.Cc1ccc2ccc3ccc(C)nc3c2n1.Oc1c(Cl)cc(Cl)c2ccc(CN3CCCCC3)nc12.[Ru] | -72% (active)
39 | C#Cc1nc(C2=C(C)C(=N\O)/C(=N/O)C2)cs1 | 109%
40 | CC(C)NC(=O)c1cc(-c2ccc(NC(=O)Nc3ccc(N4CCOCC4)c(C(F)(F)F)c3)cc2)nc2cccnc12 | 88.1%
